Here are results for five compounds from PMC11062922 (Nature Chemical Biology, 2023).

Holding throughout (design): species or system human, MV4-11 + K-562 + COLO205 + SK-N-BE2 + OVCAR-8
In test [1] the test system is AURKA. Conditions: read-out: apparent Kd; compound concentrations:100 nM and 1000 nM (sheet 'Samples'); n = 1.
Test [2] has as its system AURKB. Conditions: read-out: apparent Kd; compound concentrations:100 nM and 1000 nM (sheet 'Samples'); n = 1.
Test [3] relates to DDR1. The settings on record: read-out: apparent Kd; compound concentrations:100 nM and 1000 nM (sheet 'Samples'); n = 1.
Test [4] deals with DDR2. Conditions: read-out: apparent Kd; compound concentrations:100 nM and 1000 nM (sheet 'Samples'); n = 1.
For test [5], the system named is FLT3. The settings on record: read-out: apparent Kd; compound concentrations:100 nM and 1000 nM (sheet 'Samples'); n = 1.
The test system of test [6] is FLT4. Conditions: read-out: apparent Kd; compound concentrations:100 nM and 1000 nM (sheet 'Samples'); n = 1.
Test [7] has as its system MET. The settings on record: read-out: apparent Kd; compound concentrations:100 nM and 1000 nM (sheet 'Samples'); n = 1.
Test [8] has as its system PLK4. The settings on record: read-out: apparent Kd; compound concentrations:100 nM and 1000 nM (sheet 'Samples'); n = 1.
Test [9] has as its system RET. The settings on record: read-out: apparent Kd; compound concentrations:100 nM and 1000 nM (sheet 'Samples'); n = 1.
Test [10] has as its system TGFBR2. Conditions: read-out: apparent Kd, n = 1.
The subject of test [11] is TNK1. The settings on record: read-out: apparent Kd; compound concentrations:100 nM and 1000 nM (sheet 'Samples'); n = 1.
Test [12] has as its system CAMK2B. The settings on record: read-out: apparent Kd, compound concentrations: 100 nM and 1000 nM (sheet 'Samples'), n = 1.
Test [13] concerns EGFR. Conditions: read-out: apparent Kd; compound concentrations: 100 nM and 1000 nM (sheet 'Samples'), CATDS: 0.186882259763333; n = 1.
Test [14] relates to FN3KRP. Conditions: read-out: apparent Kd; compound concentrations: 100 nM and 1000 nM (sheet 'Samples'), CATDS: 0.322807069227038; n = 1.
The subject of test [15] is NQO2. Conditions: read-out: apparent Kd; compound concentrations: 100 nM and 1000 nM (sheet 'Samples'), CATDS: 0.51408272608471794; n = 1.
Test [16] relates to CAMK4. The settings on record: read-out: apparent Kd; compound concentrations:100 nM and 1000 nM (sheet 'Samples'); n = 1.
Test [17] deals with CDK10. The settings on record: read-out: apparent Kd; compound concentrations:100 nM and 1000 nM (sheet 'Samples'); n = 1.
Test [18] concerns CDK6. The settings on record: read-out: apparent Kd; compound concentrations:100 nM and 1000 nM (sheet 'Samples'); n = 1.
Test [19] relates to HSP90B1. The settings on record: read-out: apparent Kd; compound concentrations:100 nM and 1000 nM (sheet 'Samples'); n = 1.
In test [20] the test system is MAPK9. Conditions: read-out: apparent Kd; compound concentrations:100 nM and 1000 nM (sheet 'Samples'); n = 1.
Test [21] deals with CDC42BPG. Conditions: read-out: apparent Kd, compound concentrations: 100 nM and 1000 nM (sheet 'Samples'), n = 1.
The subject of test [22] is CDC42BPA. The settings on record: read-out: apparent Kd; compound concentrations: 100 nM and 1000 nM (sheet 'Samples'), CATDS: 5.2351316008414299E-2; n = 1.
The test system of test [23] is CDC42BPB. The settings on record: read-out: apparent Kd; compound concentrations: 100 nM and 1000 nM (sheet 'Samples'), CATDS: 8.8336954775193793E-2; n = 1.
The subject of test [24] is CIT. Conditions: read-out: apparent Kd; compound concentrations: 100 nM and 1000 nM (sheet 'Samples'), CATDS: 4.1257824798939802E-2; n = 1.
For test [25], the system named is GSK3A. The settings on record: read-out: apparent Kd; compound concentrations: 100 nM and 1000 nM (sheet 'Samples'), CATDS: 6.6590939053141299E-2; n = 1.
The subject of test [26] is GSK3B. Conditions: read-out: apparent Kd; compound concentrations: 100 nM and 1000 nM (sheet 'Samples'), CATDS: 5.7473079866645002E-2; n = 1.
The subject of test [27] is LATS1. The settings on record: read-out: apparent Kd; compound concentrations: 100 nM and 1000 nM (sheet 'Samples'), CATDS: 9.7617752181751005E-2; n = 1.
Test [28] concerns MELK. Conditions: read-out: apparent Kd; compound concentrations: 100 nM and 1000 nM (sheet 'Samples'), CATDS: 3.9798752380349897E-2; n = 1.
In test [29] the test system is PIM2. Conditions: read-out: apparent Kd; compound concentrations: 100 nM and 1000 nM (sheet 'Samples'), CATDS: 3.9305369436655899E-2; n = 1.
In test [30] the test system is PKN1. Conditions: read-out: apparent Kd; compound concentrations: 100 nM and 1000 nM (sheet 'Samples'), CATDS: 5.10787631229489E-2; n = 1.
Test [31] has as its system PKN2. Conditions: read-out: apparent Kd; compound concentrations: 100 nM and 1000 nM (sheet 'Samples'), CATDS: 0.10529576550344701; n = 1.
In test [32] the test system is PKN3. Conditions: read-out: apparent Kd; compound concentrations: 100 nM and 1000 nM (sheet 'Samples'), CATDS: 7.5123616152450098E-2; n = 1.
Test [33] deals with PRKCD. The settings on record: read-out: apparent Kd; compound concentrations: 100 nM and 1000 nM (sheet 'Samples'), CATDS: 4.7600533204707897E-2; n = 1.
In test [34] the test system is PRKCI. The settings on record: read-out: apparent Kd; compound concentrations: 100 nM and 1000 nM (sheet 'Samples'), CATDS: 3.9274053765020099E-2; n = 1.
The test system of test [35] is ROCK1. Conditions: read-out: apparent Kd; compound concentrations: 100 nM and 1000 nM (sheet 'Samples'), CATDS: 0.30602984254096799; n = 1.
In test [36] the test system is ROCK2. Conditions: read-out: apparent Kd; compound concentrations: 100 nM and 1000 nM (sheet 'Samples'), CATDS: 0.35552561268284599; n = 1.
Test [37] concerns RPS6KB1. The settings on record: read-out: apparent Kd; compound concentrations: 100 nM and 1000 nM (sheet 'Samples'), CATDS: 4.4674945957763799E-2; n = 1.

SMILES strings stand for the structures. Where two headings read alike, the source gives them in different places.

`CN1CCN(C(=O)c2ccc(NC(=O)Nc3ccc(N(C)c4ccnc(Nc5ccc(CS(C)(=O)=O)cc5)n4)cc3)cc2)CC1.Cl` [GW830263A]: the potency estimated from few doses was 303 nM in test [1]; 247 nM in [2]; 816 nM in test [3]; 1150 nM in [4]; 108 nM in test [5]; 566 nM in test [6]. Besides, the potency estimated from few doses in [7] is 2330 nM; in test [8], 873 nM; in test [9], 708 nM; in [10] (compound concentrations:100 nM and 1000 nM (sheet 'Samples')), 2130 nM; in [11], 357 nM.
Consider `CS(=O)(=O)CCNCc1cc(-c2cc3c(Nc4ccc(OCc5cccc(F)c5)c(Cl)c4)ncnc3s2)cs1` [GSK300014A], for which the potency estimated from few doses in test [12] (CATDS: 0.17838032280045099) was 575 nM; in test [13] it was 481 nM; in test [14] it was 112 nM; in [15], 48.6 nM.
In the case of `FC(F)(F)c1cc(Nc2nccc(-c3c(-c4ccc(Cl)cc4)nn4ncccc34)n2)ccc1Cl` [GW829351X], the potency estimated from few doses in test [16] is 2170 nM; in [17], 1110 nM; in test [18], 1600 nM; in test [19], 114 nM; in [20], 1950 nM.
In the case of `CC(=O)c1cccc(NC(=O)NC2CCN(c3ccnc(Nc4ccc(F)cc4)n3)C2)c1` (stereo not shown) [GSK1379710A], the potency estimated from few doses in test [12] (CATDS: 0.45537516387232402) is 658 nM; in test [21] (CATDS: 0.32700083085172899) it was 1220 nM; in test [10] (compound concentrations: 100 nM and 1000 nM (sheet 'Samples'), CATDS: 0.26695766684010303), 2000 nM.
As for `NCc1ccc(-n2c(-c3nonc3N)nc3cnccc32)cc1` [SB-750140], the potency estimated from few doses in test [22] is 660 nM; in test [23] it was 173 nM; in test [21] (CATDS: 4.2033135949813498E-2), 1420 nM; in test [24], 1530 nM; in test [25], 339 nM; in test [26] it was 502 nM. The potency estimated from few doses is 139 nM in test [27]; 1800 nM in test [28]; 1910 nM in test [29]; 712 nM in [30]; 118 nM in test [31]; 252 nM in test [32]. For the same compound, the potency estimated from few doses is 895 nM in test [33]; 1910 nM in test [34]; 16.3 nM in [35]; 12.9 nM in test [36]; 1120 nM in test [37].
